In PubChem BioAssay (NCI):
Compounds without any hit were thinned out: in the full panel of roughly 83,000, 20% have a hit.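 Compound tested at a single concentration for 48 hours in 96-well plates; a percent growth value below 10 was scored as active.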 Unmarked numbers belong to inactive results. The source made the active and inactive calls.

Tested on: KM12 colon
Experiment: NCI-60 one-dose screen, 48 h (100 = growth as untreated, 0 = no growth, -100 = all killed)
Settings: 10 µM
Experimental: Growth inhibition of the KM12 human tumor cell line is measured as a screen for anti-cancer activity. Cells are grown in 96 well plates and exposed to the test compound for 48 hours. Compounds are tested at a single concentration, which is 10^-5 M for most compounds. The reported endpoint is percent growth (GI% or GIPRCNT), where numbers from 0 - 100% represent growth inhibition, and numbers from -100% - 0 represent cell death. For example, a value of 40 represents 60% growth inhibition. A value of 0 means no net growth occurred over the course of the experiment. A value of -40 indicates 40% of cells at the beginning of the experiment died by the end of the experiment. A value of -100 means all cells are dead at the end of the experiment.
NCI-60 Human Tumor Cell Lines Screen was performed using the standard one-dose NCI protocol, which is described in more detail at https://dtp.cancer.gov/discovery_development/nci-60/default.htm.
Compounds with GIPRCNT values below 10 were considered active. Activity score was based on GIPRCNT using the following formula: […]
Score is 0 for GIPRCNT values of 100 or above, 50 for GIPRCNT values of 0, and 100 for GIPRCNT values of -100.

Going from `Brc1ccc(/C=N/Nc2ncnc3sc4c(c23)CCN(Cc2ccccc2)C4)cc1` to `Cc1nn(-c2ccccc2)c2ncn(CC(=O)N/N=C/c3c[nH]c4ccccc34)c(=O)c12`, the growth rises from 50.2% to 92.4%.

First: C=C(c1ccc(OC)c(N)c1)c1cc(C)nc2ccccc12
Second: Cc1ccc(-c2cc(C(=O)N=Nc3c(O)[nH]c4ccc(Br)cc34)c3ccccc3n2)cc1
The growth of the first is lower: 10.5% for the first, 49.1% for the second.

Compared with `CN(C)c1ccc(/C=C/C(=O)c2ccc(NC(=O)CN3C(=O)NC(C)(c4ccccc4)C3=O)cc2)cc1` (stereo not given), `CN(C)c1ccc(/C=C/c2nc3ccccc3c(=O)n2CC(=O)Nc2ccc(Cl)cc2)cc1` is higher in growth: 23.7% for the first, 55.1% for the second.

Compared with `O=C(NCCCCC(c1ccc(F)cc1)c1ccc(F)cc1)NCCCc1cccnc1`, `CN1CCN(c2ccc(Nc3nc(NCCCNC(=O)c4ccc(Cl)cc4)c4sccc4n3)cc2)CC1` is higher in growth: 18% for the first, 68.7% for the second.

Compared with `Cc1ccc(C(=O)Nc2ccc(-n3c(C)nc4c(cnn4-c4ccccc4)c3=O)cc2)cc1`, `CNC(=O)c1cc(-c2ccc(NC(=O)Nc3ccc(C)cc3)cc2)nc2cccnc12` is higher in growth: 77.5% for the first, 102% for the second.

Going from `CC(=O)Nc1ccc(-n2cnc3cc(-c4ccc(O)cc4)ccc32)cc1C` to `COc1ccc(-c2ccc(SCC(=O)Nc3ccc(C#N)cc3)nn2)cc1`, the growth rises from 22.1% to 99.9%.

First: O=S(=O)(Nc1ncccn1)c1ccc(-n2c(-c3ccc(Br)cc3)nc(-c3ccccc3)c2-c2ccccc2)cc1
Second: COc1ccc(-c2nc(S(=O)(=O)c3ccc(C)cc3)c(S(=O)(=O)CC(=O)N(C)Cc3ccccc3)o2)cc1
The growth of the first is lower: 27.7% for the first, 57.5% for the second.

First: C#Cc1ccc(S(=O)(=O)Nc2cccc(-c3csc(NC(C)=O)n3)c2)cc1
Second: O=C(CNc1nc(-c2ccccc2)cs1)Nc1ccc([N+](=O)[O-])cc1
The growth of the first is higher: 69.4% for the first, 36.7% for the second.

Compared with `O=C(CS(=O)(=O)c1oc(-c2ccc(Cl)cc2)nc1S(=O)(=O)c1ccccc1)N1CCCC1`, `CC(=O)NS(=O)(=O)c1ccc(NC(=O)CSC2=NC(c3ccccc3)C(C(C)=O)=C(C)N2)cc1` (stereo not given) is higher in growth: 61.7% for the first, 104% for the second.

Going from `CCCn1c(=O)c2[nH]c(-c3ccc(OCc4nc5ccccc5[nH]4)cc3)nc2n(CCC)c1=O` to `COc1cc2c3c(n(CCCNCCO)c(=O)c2cc1OC)-c1nc2c(cc1C3=O)OCO2`, the growth falls from 63.8% to 40.4%.

First: CN1CCN(c2ccc(C(=O)/C=C/c3ccc(C#N)cc3)cc2)CC1
Second: Cc1ccc(C(=O)NCCCNc2nc(Nc3ccc(N4CCN(C)CC4)cc3)nc3ccsc23)cc1
The growth of the first is higher: 46.8% for the first, 37.2% for the second.

Going from `C/C(=N\N=C\c1ccc(N(C)C)cc1)c1ccc2c(c1)Nc1ccccc1S2` to `O=C(CSc1ccc(-c2ccc(Cl)cc2)nn1)Nc1ccc(Cl)c(C(F)(F)F)c1`, the growth falls from 60.9% to 43.3%.

First: COc1cc2oc(-c3cccc(C(=O)Nc4ccc(Cl)cc4)c3)cc(=O)c2c(OCCNC(=O)CNC(=O)OC(C)(C)C)c1OC
Second: O=C(Cn1cc(CSc2nnc3oc4ccccc4n23)nn1)Nc1ccc(Br)cc1
The growth of the first is lower: 48.6% for the first, 85.7% for the second.

Going from `COc1cc(OC(F)(F)F)ccc1C(=O)Nc1sc2c(c1C#N)CCC(=O)C2` to `N#Cc1c(NC(=O)c2cccc(C(F)(F)F)c2)sc2c1CCC(O)=C2`, the growth falls from 88.1% to 23.1%.

First: NC1=NC(c2ccccc2Cl)N=C(Nc2nn[nH]n2)N1 (stereo not given)
Second: Nc1nc(Nc2ccccc2)nn1Cc1c(Cl)cccc1Cl
The growth of the first is higher: 100% for the first, 13% for the second.

First: O=C(Nc1cccc([N+](=O)[O-])c1)Nc1cccc([N+](=O)[O-])c1
Second: Nc1nc2c(F)c(F)c(F)c(F)c2s1
The growth of the first is lower: 70.6% for the first, 99.9% for the second.

In the case of `CC(C)(C)c1ccc(NCc2cn(-c3ccc(C(=O)O)cc3)nc2-c2ccc(C#N)cc2)cc1`, the growth is reported as -38.3% (active).
For `COc1ccc(C(=O)/C=C/c2cc(F)cc(C(F)(F)F)c2)cc1S(N)(=O)=O`, the growth was -82.4% (active).
With `Nc1nc(Nc2ccc(Cl)cc2)n(Cc2cccc(Br)c2)n1` the growth was -0.172% (active).
In the case of `CC(=O)Nc1ccc(-c2cn(-c3cccc(C(=O)Nc4ccc(Cl)c(C(F)(F)F)c4)c3)nn2)cn1`, the growth is reported as -3.58% (active).
With `C=C1CCC2C3(C)COC(c4ccccc4F)OC3CCC2(C)C1C/C=C1/C(=O)OCC1O` (stereo not given) the growth was -82.3% (active).
With `O=c1oc2ccc(-c3ccc(F)cc3F)cc2c(=O)n1-c1ccc(Cl)c(C(F)(F)F)c1` the growth was -14% (active).
In the case of `COc1ccc(N(C)c2cc(C#N)nc3ccccc23)cc1/C=C/C(=O)NO`, the growth is reported as -37.1% (active).
For `CN1CCN(c2ccc(C(=O)/C=C/c3cc(C(F)(F)F)ccc3Cl)cc2)CC1`, the growth was -36.5% (active).
